# Screening data deposited in PubChem BioAssay by National Center for Advancing Translational Sciences (NCATS).
# Hits are enriched below; roughly 17% of the tested compounds scored in any of these assays.
# ATXN2 expr inh – ATXN2 expression inhibition | Potency, µM (series often up to 57 µM), for the others: top-dose activity change, negative = inhibition, actives largely listed as inhibitors | AID 1745845 | actives 0.72% (n = 360,000) | HEK-293 ATXN2-luciferase reporter, luminescence, 24 h; also: % is scaled to controls: 0 for no effect and ±100 for the full control effect; nearly all actives have a fitted effect of over 55% in size
#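 ATXN2-luciferase reporter cells (luciferase flanked by upstream and downstream ATXN2 gene portions) were treated 24 h at 37 °C with compounds at up to 57 uM. SteadyGlo luminescence gave expression; GF-AFC fluorescence gave viability.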
# TGFb SMAD3 inh – inhibitors of TGF-b signaling; HepG2 CAGA-GFP TGF-b/SMAD3 reporter, GFP fluorescence, 18 h; TGF-beta stimulated, 500 pg/mL final; Potency, µM (series often up to 46.1 µM), for inactives: top-dose activity, negative = inhibition, actives largely listed as inhibitors; actives 1.2% (n = 410,000); also: % is scaled to controls: 0 for no effect and ±100 for the full control effect; nearly all actives have a fitted effect of over 65% in size
#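 Read-out: total well GFP (ex488/em500-530) summed from mean per-cell fluorescence. Cells: HEPG2 CAGA-GFP, 1% FBS DMEM, 18 h at 37 degrees C with 500 pg/mL final TGF-beta. Unstimulated wells served as the full-inhibition control; stimulated DMSO wells = 0%.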
# DT40 TDP1 CPT – DT40-hTDP1 cell growth loss with CPT | chicken DT40 Tdp1-/-;hTDP1 cells + 20 nM CPT, ATP luminescence, 48 h | Potency, µM (titrated, usually from 46.2 µM), inactives show at the top dose activity change, negative = growth inhibition, actives largely listed as inhibitors | actives 12% (n = 420,000) | AID 686979; also: % is scaled to controls: 0 for no effect and ±100 for the full control effect; nearly all actives have a fitted effect of over 55% in size
#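 Cell growth measured by CellTiter-Glo luminescence after a minimum 48 h, 37 C compound exposure with 20 nM CPT in Tdp1-knockout DT40 cells stably expressing hTDP1, seeded 400/well; qHTS titration format.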
# HepG2 tox – HepG2 cytotoxicity, counter-screen for TGF-b inhibitors | Potency, µM (highest dose often 46.1 µM), without a hit: at the highest dose activity change, negative = cytotoxicity, hits mostly cytotoxic | HepG2 CAGA-GFP viability, ATP luminescence, 18 h | actives 0.76% (n = 410,000) | AID 588856
#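 CellTiter-Glo luminescence gave cytotoxicity after 18 hours at 37 degrees C. The cells were HepG2 CAGA-GFP in 1% FBS DMEM, stimulated with 500 pg/mL TGF-beta after compound addition. %Activity was normalised to no-cell wells (complete cell-killing) and DMSO (no toxicity), and curves were fitted and classified.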
# DT40 TDP1 no CPT – qHTS for Inhibitors of human tyrosyl-DNA phosphodiesterase 1 (TDP1): qHTS in cells in absence of CPT; Potency, µM (series often up to 46.2 µM), inactives show top-dose activity change, negative = growth inhibition, usual class: inhibitors; DT40 Tdp1-/- hTDP1 cells, no CPT, ATP luminescence, 48 h; actives 15% (n = 420,000); also: % is scaled to controls: 0 for no effect and ±100 for the full control effect; nearly all actives have a fitted effect of over 55% in size
#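 Chicken DT40 Tdp1-/- cells complemented with human TDP1, screened without camptothecin (DMSO vehicle only), 400 cells/well. Compounds pin-transferred, cells incubated at 37 °C for at least 48 hr. Growth read as ATP-dependent luminescence (CellTiter-Glo, 30 min at RT).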
# ATXN viability – cell viability loss in ATXN counter-screen. S2 cells (HEK-293 line with an ATXN2-luciferase reporter) viability, CellTiter-Fluor protease fluorescence, 24 h. Potency, µM (series often up to 56.7 µM), most hits filed as cytotoxic. actives 0.49% (n = 400,000). AID 651635; also: nearly all actives have a fitted effect of over 40% in size
# The depositor's hits bear a star; i = inactive; ? = inconclusive; · = not tested or not shown; [ ] = remark or other dose. Calls follow the shape of the dose curve; as a rule, active = well fitted curve in the direction sought with a large enough effect; inconclusive = small, poorly fitted or top-dose-only effect, or another doubt; inactive = no such curve, though single readings can be large; an effect the other way counts as inactive or inconclusive. Potency is read from the fitted curve at half-maximal effect.
SMILES,ATXN2 expr inh,TGFb SMAD3 inh,DT40 TDP1 CPT,HepG2 tox,DT40 TDP1 no CPT,ATXN viability
CC(C)(C)n1ncc2c(=O)n(Cc3cccc(Cl)c3Cl)cnc21,·,5.0%,·,-5.6%,·,·
O=C(/C=C/c1cccnc1)c1ccc([N+](=O)[O-])cc1,-28.9%,-4.2%,-29.8%,-36.5%,?,i
Cc1cccc(OCC(=O)Nc2c(C(=O)N3CCN(c4ccccc4F)CC3)oc3ccccc23)c1,·,?,?,-1.7%,18.4µM*,·
Cc1cc(C)cc(NC(=O)C2CCN(S(=O)(=O)c3ccc4c(c3)NC(=O)C(C)S4)CC2)c1 (stereo unspecified),-37.7%,?,?,-19.5%,-23.9%,?
CCOC(=O)c1cnn(-c2ccc(C(=O)Nc3cccc(C(C)=O)c3)cc2)c1N,-8.5%,1.6%,2.06µM*,-9.8%,?,i
N#CCCN(Cc1ccccc1)C(c1ccnc2ccccc12)c1nnnn1-c1ccc2c(c1)OCCO2 (stereo unspecified),5.3%,·,?,·,-87.6%,i
CS/C(Nc1cc(Cl)ccc1Cl)=C(/C#N)C(=O)c1ccco1,-17.6%,-9.3%,9.2µM*,-12.9%,16.4µM*,i
CCCc1nc2ccc(C)cn2c1Cc1ccccc1,0.0%,-14.4%,?,-17.3%,?,·
COc1ccc(C(=O)N2CCOC2CNC(=O)C(=O)NCc2ccco2)cc1 (stereo unspecified),-12.7%,15.5%,-8.0%,-21.7%,-7.6%,?
Cc1cc(OC(C)C(=O)NCC2CCC(C(=O)O)CC2)c2c(C)cc(=O)oc2c1 (stereo unspecified),-7.1%,-2.9%,-13.7%,2.3%,1.8%,i
NC(=O)c1cccc(-c2ccnc3c2CC(C(=O)NCCC(F)(F)F)O3)c1 (stereo unspecified),7.5%,4.9%,?,-17.6%,-20.2%,i
Cc1ccc(C)c(-c2cc(C(=O)NNC(=S)NCC(C)C)c3ccccc3n2)c1,-6.2%,-7.4%,1.7%,-34.0%,-19.6%,i
Cc1ccc(OCC(=O)Nc2oc(-c3ccccc3)c(-c3ccccc3)c2C#N)cc1,-11.8%,?,20.6µM*,-20.7%,16.4µM*,?
CSc1ccc(Cl)c(C(=O)N2CCOc3ccccc32)c1,·,?,18.4µM*,-21.2%,16.4µM*,?
COc1ccc(C(C)NCCC(c2ccc(OC(C)C)cc2)c2ccccc2OC)cc1 (stereo unspecified),?,11.2µM*,5.8µM*,12.6µM*,5.8µM*,·
Cc1ccc(C(=O)N2C(CC(=O)Nc3ccc(Cl)cc3)C(=O)NC3CCCCC32)cc1 (stereo unspecified),-15.0%,-28.1%,16.4µM*,0.1%,?,i
O=S(=O)(NCc1ccccc1)NCc1ccc(Cl)cc1Cl,-1.1%,?,?,-37.6%,5.0%,i
CCN(CC)c1ccc(/C=N/n2nnnc2N)c(O)c1,22.7%,27.5%,14.6µM*,-22.2%,16.4µM*,i
Cc1ccccc1-c1nc(CN2CCC(C(=O)NCc3ccccc3Cl)CC2)c(C)o1,9.9%,-4.7%,?,-15.8%,?,?
Cc1ccc(S(=O)(=O)N2CCN(c3ccnc4cc(Cl)ccc34)CC2)cc1,-9.4%[11.3 µM],?,23.1µM*,1.6%,23.1µM*,i
CC(C)N1CCN(Cc2cccn2-c2nccs2)CC1CCO (stereo unspecified),-13.7%,0.0%,1.2%,7.9%,3.8%,i
COc1ccc(-c2csc(NC(=O)CSc3nc(SC)ns3)n2)cc1,·,4.0%,?,-7.5%,23.1µM*,i
Clc1ccc(C2Nc3cccc4cccc(c34)N2)cc1,-1.3%,-1.4%,?,-4.8%,?,?
Cc1oc(-c2ccc(Cl)cc2)nc1CN1CCCC(C(=O)NCCCN2CCCC2=O)C1 (stereo unspecified),-28.8%,-27.4%,8.2µM*,-14.4%,8.2µM*,i
N#Cc1ccc(NC(=O)COC(=O)CSc2nnc(-c3ccc(Cl)cc3)o2)cc1,-6.5%,-2.3%,11.9%,3.6%,25.4%,i
SMILES,ATXN2 expr inh,TGFb SMAD3 inh,DT40 TDP1 CPT,HepG2 tox,DT40 TDP1 no CPT,ATXN viability
Nc1ccc(O)c2c1C(=O)c1ccccc1C2=O,-18.4%,-18.0%,?,-37.4%,?,20µM*
O=C(Nc1ccc(Cl)cc1)c1cccc(S(=O)(=O)Nc2ccccn2)c1,-3.9%,1.4%,-27.9%,-0.6%,-20.9%,?
Cc1nc([N+](=O)[O-])c(SCC(N)=O)n1Cc1ccccc1,·,-12.1%,-1.5%,-4.0%,?,i
O=C(O)CSc1nc(-c2ccccc2)nc2c1oc1ccccc12,-17.7%,-0.2%,1.6%,-30.2%,-23.9%,i
Clc1cccc(Cc2c(C3CCCCC3)nc3c4ccccc4ccn23)c1,9.0%,·,?,·,16.4µM*,?
CC(C)COC(=O)N1CCCC(c2cc(C(=O)Nc3ccccc3Cl)no2)C1 (stereo unspecified),-5.4%,-2.9%,-20.0%,-3.8%,-19.7%,i
CC(=O)N1C(C)(C)CC(=NOS(=O)(=O)c2ccccc2)CC1(C)C,-27.6%,-10.9%,-2.9%,-0.8%,1.0%,i
Cc1ccc2ccc3ccc(C)nc3c2n1,?,?,0.0164µM*,-9.7%,0.146µM*,?
CN(C)c1ccc(/C=C/c2ccnc3ccccc23)cc1C=O,·,?,15.8µM*,-18.1%,10µM*,·
O=C(c1c(F)cccc1F)N(Cc1ccccn1)C1CC1,-17.8%,12.6µM*,-25.6%,0.4%,?,i
Cc1ccc(-c2nnc(Nc3cccc(Cl)c3)c3ccccc23)cc1S(=O)(=O)NCC1CCCO1 (stereo unspecified),-20.3%,-23.4%,23.1µM*,-18.6%,4.11µM*,i
COCc1ccc(C(=O)N2CCCC(Nc3ccc(C(C)C)cc3)C2)s1 (stereo unspecified),-16.1%,-2.8%,?,-4.1%,?,?
O=C(NCC(c1cccnc1)N1CCN(c2ccc(F)cc2)CC1)c1ccc2c(c1)OCO2 (stereo unspecified),-3.1%,8.0%,16.4µM*,-8.0%,8.2µM*,?
Clc1ccccc1Cc1noc(CN2CCCCC2c2ccccn2)n1 (stereo unspecified),-11.7%,-4.3%,?,1.8%,-26.1%,i
